Our source for the growth values is PubChem BioAssay (NCI).

Test in all cases: NCI-60 one-dose screen, 48 h (100 = growth as untreated, 0 = no growth, -100 = all killed)
Holding throughout (conditions): 10 µM unless noted

Test [1] deals with SR leukemia.
The test system of test [2] is RPMI-8226 leukemia.
Test [3] concerns OVCAR-8 ovarian.
The subject of test [4] is OVCAR-5 ovarian.
Test [5] relates to OVCAR-4 ovarian.
The subject of test [6] is SK-OV-3 ovarian.
The subject of test [7] is IGROV1 ovarian.
Test [8] deals with HS 578T breast.
The test system of test [9] is NCI/ADR-RES ovarian.
Test [10] concerns T-47D breast.
The subject of test [11] is BT-549 breast.
The test system of test [12] is MDA-MB-435 melanoma.
Test [13] deals with SW-620 colon.
The subject of test [14] is MCF7 breast.
Test [15] has as its system HCT-116 colon.
For test [16], the system named is HCC-2998 colon.
The subject of test [17] is KM12 colon.

The structures appear in SMILES notation. About 83,000 compounds went through this panel and 20% of them were active in at least one assay; those are over-represented in the sample as a whole.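 Values shown are percent growth following 48 h exposure of cells in 96-well plates to a single concentration of compound; below 10 was considered active.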 Values without a mark were called inactive. Calls of active or inactive are those of the source.

In the case of `NS(=O)(=O)c1ccc(Nc2nc(SCc3ccccc3)nc3ccccc23)cc1`, the growth in [1] was 33.6%; in [2], 32.8%; in [3], 60.6%; in [4], 83.3%; in test [5] it was 58%; in test [6], 91.3%. The growth is 90.9% in [7]; 62.2% in test [8]; 102% in [9]; 24.8% in test [10]; 66.7% in test [11]; 76.8% in [12]. Also, the growth is 61% in test [13]; 54.3% in [14]; 53.2% in test [15]; 83% in [16]; 27.8% in test [17].

`NS(=O)(=O)c1ccc(Nc2cc(-c3ccccc3)nc(SCC(=O)c3ccccc3)n2)cc1`: the growth in test [1] was 101%; in test [2], 93.7%; in [3] it was 99.3%; in [4] it was 104%; in [5] it was 102%; in [6] it was 110%. Moreover, the growth was 97.4% in test [7]; 107% in [8]; 101% in test [9]; 97.5% in test [10]; 97.6% in test [11]; 93.4% in [12]. Moreover, the growth in test [13] was 102%; in test [14], 89.5%; in test [15], 101%; in test [16] it was 101%; in test [17], 102%.

Turning to `CCOc1ccc(C(=O)Nc2ncc(Cc3ccc(F)cc3)s2)cc1`, the growth in test [1] is 19.6%; in test [2] it was 25.5%; in [3] it was 22.1%; in [4] it was 34.1%; in test [5], 54.1%; in test [6] it was 36.2%. The growth in [7] is 40%; in test [8] it was 1.23% (active); in test [9] it was 18.2%; in [10], 34.1%; in test [11] it was 57.1%; in [12], -16.1% (active). Further, the growth in test [13] is 26.1%; in test [14], 19.1%; in test [15], 13.2%; in [16], 15.5%; in [17], 16.7%.

As to `Cc1noc(C)c1CSc1nc2ccccc2n1-c1ccccc1`, the growth in test [1] is 69.7%; in [2] it was 95.8%; in [3], 102%; in test [4], 89%; in test [5], 69.1%; in test [6], 116%. Further, the growth in test [7] was 77%; in test [8], 102%; in test [9], 97.3%; in test [10] it was 93.8%; in [11] it was 87.5%; in [12], 100%. Also, the growth in test [13] was 94.5%; in test [14] it was 94.9%; in test [15], 92.9%; in test [16], 112%; in test [17] it was 101%.

`Cc1cc(C)c2sc(=O)n(Cc3nnc(SCCC(=O)O)o3)c2n1`: the growth was 79.2% in test [1]; 99.8% in test [2]; 104% in test [3]; 99.4% in test [4]; 108% in test [5]; 105% in test [6]. The growth in test [7] was 102%; in [8], 103%; in [9], 102%; in test [10], 89.5%; in test [11], 123%; in test [12] it was 103%. The growth in test [13] was 103%; in [14], 97%; in test [15] it was 103%; in test [16] it was 104%; in test [17] it was 106%.

As for `Cc1cc(C)cc(C(=O)Nc2cccc(C#Cc3cccc4[nH]nc(N)c34)c2)c1`, the growth in test [1] is 4.43% (active); in [2] it was 47.4%; in test [3] it was 53.3%; in test [4] it was 73.9%; in test [5], 80.7%; in [6] it was 95.7%. For the same compound, the growth in test [7] was 64.6%; in test [8] it was 75.7%; in [9], 59.8%; in test [10], 39.4%; in test [11], 115%; in test [12], 2.35% (active). The growth is 38.6% in test [13]; 38.1% in test [14]; 43.2% in test [15]; 57.7% in test [16]; 12.6% in [17].

For `Cc1ccc(N2C(=O)/C(=C/C=C/c3ccco3)SC2=S)cc1`, the growth was 56.6% in test [1]; 75.3% in [2]; 99.2% in [3]; 103% in [4]; 92.4% in test [5]; 107% in test [6]. Moreover, the growth in test [7] is 103%; in [8], 96.2%; in test [9] it was 97.6%; in test [10], 71.6%; in [11], 126%; in [12] it was 90.6%. The growth is 90.1% in test [13]; 66.4% in test [14]; 94.2% in test [15]; 101% in test [16]; 95.4% in test [17].

For `Cc1ccc(CSc2nc(-c3ccc(Cl)cc3)c(C#N)c(N3CCOCC3)n2)cc1`, the growth in [1] was 85.6%; in [2], 82.2%; in [3], 97.2%; in test [4], 100%; in test [5], 89.8%; in [6], 98.2%. Besides, the growth in test [7] is 106%; in test [8], 107%; in test [9] it was 94.8%; in test [10] it was 79%; in [11], 115%; in [12], 94.8%. Further, the growth was 96% in test [13]; 88.6% in [14]; 90% in [15]; 104% in test [16]; 96.5% in test [17].
